# Several values for one entry are separate records, joined by “and”; a condition that tells them apart may be missing. Identical values can stand only once. Results filed as inconclusive are left out. More than one record can exist for a structure, and the calls need not agree. Activity calls are given as the source filed them. Rule for the calls, unless noted: active = hit-call score of the fitted dose curve at least 0.9, where 1 is the maximum; inconclusive = response in the unintended direction; inactive = score below 0.9.
# Key:
# [1] = read-out: UDP glucuronosyltransferase (UGT1A1), UGT1A1 (gene 54658); assay: LTEA_HepaRG_UGT1A1: Life Technologies and Expression Analysis (LTEA) Assay for UDP glucuronosyltransferase (UGT1A1) using HepaRG (AID 2283538; active = hit-call score of the fitted dose curve at least 0.9, where 1 is the maximum; inactive = score below 0.9); conditions: mRNA level, 48 h; actives raise or lower the signal
# In short: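 HepaRG, 48 h chemical exposure (top 100 uM, half-log 8-pt, 0.5% DMSO vehicle), duplicate wells; qRT-PCR (TaqMan, Fluidigm array) for UGT1A1 mRNA, housekeeping-normalized; bidirectional curve fit vs DMSO baseline.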
# [2] = read-out: UDP glucuronosyltransferase (UGT1A6), UGT1A6 (gene 54578); assay: LTEA_HepaRG_UGT1A6: Life Technologies and Expression Analysis (LTEA) Assay for UDP glucuronosyltransferase (UGT1A6) using HepaRG (AID 2283539; active = hit-call score of the fitted dose curve at least 0.9, where 1 is the maximum; inactive = score below 0.9); conditions: mRNA level, 48 h; actives raise or lower the signal
# In short: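 Measures mRNA change in HepaRG hepatic cells exposed 48 h to chemicals (eight-point, maximum 100 uM, 0.5% DMSO vehicle) in serum-free induction medium. Expression normalized to endogenous controls; DMSO served as negative control and baseline.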
# [3] = read-out: X-box binding protein 1 (XBP1), XBP1 (gene 7494); assay: LTEA_HepaRG_XBP1: Life Technologies and Expression Analysis (LTEA) Assay for X-box binding protein 1 (XBP1) using HepaRG (AID 2283540; active = hit-call score of the fitted dose curve at least 0.9, where 1 is the maximum; inactive = score below 0.9); conditions: mRNA level, 48 h; actives raise or lower the signal
# In short: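 Eight concentrations (half-log, highest 100 uM, 0.5% DMSO) tested in duplicate on HepaRG cells over 48 h in serum-free induction medium; qRT-PCR of XBP1 normalised to ACTB, GAPDH, POLR2A.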
# [4] = LTEA_HepaRG_LDH_cytotoxicity: Cytotoxicity Assessment in the Life Technologies and Expression Analysis (LTEA) Assay (AID 2283563);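 for AC50: LDH activity released into spent culture medium as a marker of cell death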
# In short: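 Spent-medium LDH after 48 h chemical exposure of HepaRG cells in serum-free induction medium; eight concentrations, half-log dilutions from 100 uM, duplicate wells, fitted upward relative to 0.5% DMSO.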
# [5] = ATG_XTT_Cytotoxicity: Cytotoxicity Assessment in the Attagene TRANS-FACTORIAL HepG2 Assay (AID 2283584);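 for AC50: XTT signal for cell number as viability in transfected HepG2 cells; cells exposed to compound for 24 h before reading; active means loss of viability signal versus DMSO baseline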
# In short: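 24 h chemical exposure of reporter-transfected HepG2; XTT signal loss vs DMSO indicates cytotoxicity.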
# [6] = TOX21_p53_BLA_p2_viability: Viability Assessment in the Tox21 HCT-116 p53 Agonism Beta-lactamase Assay, Phase 2 (AID 2283591);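 note: compound exposure lasted 16 h at 37 °C; actives lower the ATP signal meaning cytotoxicity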
# In short: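 Cytotoxicity readout: CellTiter-Glo ATP luminescence, 30 min at room temperature, after the beta-lactamase read. Cells were HCT116 exposed 16 h at 37C to compounds pin-transferred at 217-fold dilution from DMSO stocks.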
# [7] = biological target: Cellular tumor antigen p53 (Homo sapiens) (UniProt P04637); assay: TOX21_p53_BLA_p3_ratio: Tox21 HCT-116 p53 Agonism Beta-lactamase Assay, Ratio, Phase 3 (AID 2283596)
# Sequence of Cellular tumor antigen p53 (Homo sapiens) (P04637 whole entry, looked up): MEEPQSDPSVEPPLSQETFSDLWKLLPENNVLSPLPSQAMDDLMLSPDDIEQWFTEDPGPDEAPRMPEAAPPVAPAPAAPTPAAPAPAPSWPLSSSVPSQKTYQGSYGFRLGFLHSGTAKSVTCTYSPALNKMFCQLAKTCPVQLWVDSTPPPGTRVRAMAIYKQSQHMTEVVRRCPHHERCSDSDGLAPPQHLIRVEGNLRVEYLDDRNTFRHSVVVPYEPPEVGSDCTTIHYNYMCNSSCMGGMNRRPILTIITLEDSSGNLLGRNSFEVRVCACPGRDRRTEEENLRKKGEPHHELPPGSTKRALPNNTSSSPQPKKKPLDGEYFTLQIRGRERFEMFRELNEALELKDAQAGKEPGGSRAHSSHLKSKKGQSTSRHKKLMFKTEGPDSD
# In short: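 Cells were seeded at 4000/well, rested 5 h at 37C, then dosed with DMSO compound solutions (217-fold dilution) for 16 h. CCF4-AM substrate was loaded for 2 h at room temperature, and the 460/530 nm emission ratio was fitted for gain of signal versus DMSO.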
# [8] = TOX21_p53_BLA_p4_viability: Viability Assessment in the Tox21 HCT-116 p53 Agonism Beta-lactamase Assay, Phase 4 (AID 2283597);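 note: hits lower the luminescence signal meaning cytotoxicity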
# In short: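 In this multiplexed secondary endpoint, HCT116 cells (4000 per well, compound at 5 h, 16 h treatment) received CellTiter-Glo after the beta-lactamase read. Luminescence after 30 min RT reflects ATP, and falling signal marks cytotoxicity.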
# [9] = TOX21_p53_BLA_p3_viability: Viability Assessment in the Tox21 HCT-116 p53 Agonism Beta-lactamase Assay, Phase 3 (AID 2283593);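 note: cells exposed to compound for 16 h before reading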
# In short: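 Cellular ATP was quantified by CellTiter-Glo luminescence, read after 30 min at room temperature. Beforehand, HCT116 cells (4000/well) received compound 5 h post-seeding, 217-fold diluted from DMSO, then incubated 16 h at 37C.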
# [10] = biological target: Cellular tumor antigen p53 (Homo sapiens) (UniProt P04637); assay: TOX21_p53_BLA_p2_ratio: Tox21 HCT-116 p53 Agonism Beta-lactamase Assay, Ratio, Phase 2 (AID 2283592)
# In short: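 DMSO-normalized, positive-direction endpoint derived from the 460 nm/530 nm FRET ratio in HCT116 p53 beta-lactamase reporter cells exposed 16 h at 37C and loaded with CCF4-AM for 2 h.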
smiles,measurement,setting,value
CN1CCC[C@H]1c1cccnc1,outcome,[1],inactive
same,outcome,[2],inactive
same,outcome,[3],inactive
same,outcome,[4],inactive
same,outcome,[5],inactive
OCCC(F)(F)C(F)(F)C(F)(F)C(F)(F)C(F)(F)C(F)(F)F,outcome,[1],inactive
same,outcome,[2],inactive
same,outcome,[3],inactive
same,outcome,[4],inactive
same,outcome,[5],inactive
CCCCCCCCCCCCN1CCCC1=O,outcome,[1],inactive
same,outcome,[2],inactive
same,outcome,[3],inactive
same,outcome,[4],inactive
same,AC50,[5],155 µM (active)
same,outcome,[6],inactive
same,AC50,[7],67.1 µM (active)
same,outcome,[8],inactive
OC1CCC(C2CCCCC2)CC1 (stereo unspecified),outcome,[1],inactive
same,outcome,[2],inactive
same,outcome,[3],inactive
same,outcome,[4],inactive
same,outcome,[5],inactive
same,outcome,[6],inactive
same,outcome,[9],inactive
same,outcome,[7],inactive
C#C[C@]1(O)CC[C@H]2[C@@H]3CCC4=CC(=O)CC[C@@H]4[C@H]3CC[C@@]21C,AC50,[1],2.19 µM (active)
same,outcome,[2],inactive
same,outcome,[3],inactive
same,outcome,[4],inactive
same,outcome,[5],inactive
CCc1ccc(CCOc2ccc(CC3SC(=O)NC3=O)cc2)nc1 (stereo unspecified),AC50,[1],12.2 µM (active)
same,outcome,[2],inactive
same,outcome,[3],inactive
same,outcome,[4],inactive
same,outcome,[5],inactive
same,outcome,[6],inactive
same,outcome,[10],inactive
same,outcome,[7],inactive
same,outcome,[8],inactive
CC(C)(C)c1cccc(C(C)(C)C)c1O,outcome,[1],inactive
same,outcome,[2],inactive
same,outcome,[3],inactive
same,outcome,[4],inactive
same,outcome,[5],inactive
same,outcome,[6],inactive
same,outcome,[10],inactive
same,outcome,[9],inactive
same,outcome,[7],inactive
same,outcome,[8],inactive
CC(=O)CC(C)(C)O,outcome,[1],inactive
same,outcome,[2],inactive
same,outcome,[3],inactive
same,outcome,[4],inactive
same,outcome,[5],inactive
same,outcome,[6],inactive
same,outcome,[7],inactive
COCC(C)OCC(C)O (stereo unspecified),outcome,[1],inactive
same,outcome,[2],inactive
same,AC50,[3],50 µM (active)
same,outcome,[4],inactive
same,outcome,[5],inactive
CC[C@H](c1ccc(O)cc1)[C@@H](CC)c1ccc(O)cc1,AC50,[1],83.3 µM (active)
same,outcome,[2],inactive
same,AC50,[3],85.6 µM (active)
same,AC50,[4],76.1 µM (active)
same,AC50,[5],144 µM (active) and 133 µM (active) and 164 µM (active)
same,outcome,[5],inactive
same,AC50,[6],61.7 µM (active)
same,outcome,[6],inactive
same,AC50,[10],66.6 µM (active)
same,outcome,[10],inactive
same,AC50,[7],14.4 µM (active)
same,outcome,[7],inactive
same,AC50,[8],57.8 µM (active)
same,outcome,[8],inactive
CC(C)(C)CC(C)(C)c1ccc(O)c(-n2nc3ccccc3n2)c1,AC50,[1],17.4 µM (active)
same,outcome,[2],inactive
same,outcome,[3],inactive
same,outcome,[4],inactive
same,outcome,[5],inactive
same,outcome,[6],inactive
same,outcome,[7],inactive
same,outcome,[8],inactive
O=[N+]([O-])c1ccc(O)cc1,outcome,[1],inactive
same,outcome,[2],inactive
same,outcome,[3],inactive
same,outcome,[4],inactive
same,outcome,[5],inactive
same,outcome,[6],inactive
same,outcome,[10],inactive
same,outcome,[9],inactive
same,outcome,[7],inactive
same,outcome,[8],inactive
COC(=O)CCCCC(=O)OC,outcome,[1],inactive
same,outcome,[2],inactive
same,outcome,[3],inactive
same,outcome,[4],inactive
same,outcome,[5],inactive
same,outcome,[6],inactive
same,outcome,[9],inactive
same,outcome,[7],inactive
same,outcome,[8],inactive
c1ccc2cc3c(ccc4ccccc43)cc2c1,AC50,[1],4.24 µM (active)
same,outcome,[2],inactive
same,AC50,[3],17.2 µM (active)
same,outcome,[4],inactive
same,outcome,[5],inactive
same,outcome,[6],inactive
same,outcome,[7],inactive
same,outcome,[8],inactive
Cc1oc(-c2ccccc2)nc1CCOc1ccc(C[C@H](Nc2ccccc2C(=O)c2ccccc2)C(=O)O)cc1,AC50,[1],23.1 µM (active)
same,AC50,[2],16.8 µM (active)
same,outcome,[3],inactive
same,AC50,[4],28.7 µM (active)
same,outcome,[5],inactive
same,AC50,[6],7.33 µM (active)
same,AC50,[10],72.3 µM (active)
same,AC50,[7],39.9 µM (active)
same,AC50,[8],6.19 µM (active)
OCCC(F)(F)C(F)(F)C(F)(F)C(F)(F)C(F)(F)C(F)(F)C(F)(F)C(F)(F)F,outcome,[1],inactive
same,outcome,[2],inactive
same,outcome,[3],inactive
same,outcome,[4],inactive
same,outcome,[5],inactive
same,outcome,[6],inactive
same,outcome,[7],inactive
CCCCCCCCCCCCc1ccccc1S(=O)(=O)O,AC50,[1],12 µM (active)
same,outcome,[2],inactive
same,outcome,[3],inactive
same,AC50,[4],77.7 µM (active)
same,AC50,[5],156 µM (active)
CCOC(=O)CC(O)(CC(=O)OCC)C(=O)OCC,outcome,[1],inactive
same,outcome,[2],inactive
same,outcome,[3],inactive
same,outcome,[4],inactive
same,outcome,[5],inactive
same,outcome,[6],inactive
ClC1=C(Cl)C(Cl)(Cl)C(Cl)=C1Cl,outcome,[1],inactive
same,outcome,[2],inactive
same,outcome,[3],inactive
same,outcome,[4],inactive
same,outcome,[5],inactive
same,outcome,[6],inactive
same,AC50,[7],19.2 µM (active) and 2.22 µM (active)
same,outcome,[8],inactive
Oc1cccc(O)c1,outcome,[1],inactive
same,outcome,[2],inactive
same,outcome,[3],inactive
same,outcome,[4],inactive
same,outcome,[5],inactive
same,outcome,[6],inactive
same,outcome,[10],inactive
same,outcome,[7],inactive
same,outcome,[8],inactive
Oc1cc2ccccc2c2ccccc12,outcome,[1],inactive
same,outcome,[2],inactive
same,outcome,[3],inactive
same,outcome,[4],inactive
same,AC50,[5],16.6 µM (active) and 16.3 µM (active)
same,AC50,[6],15.2 µM (active)
same,AC50,[10],46.1 µM (active)
same,AC50,[9],14.5 µM (active)
same,AC50,[7],13.6 µM (active)
same,AC50,[8],12.2 µM (active)
CCCCCCCCC(=O)O,outcome,[1],inactive
same,outcome,[2],inactive
same,outcome,[3],inactive
same,outcome,[4],inactive
same,outcome,[5],inactive
same,outcome,[6],inactive
same,outcome,[10],inactive
same,outcome,[7],inactive
same,outcome,[8],inactive
CCCCCCCCCCCCCCCS(=O)(=O)Oc1ccccc1,AC50,[1],8.01 µM (active)
same,outcome,[2],inactive
same,outcome,[3],inactive
same,outcome,[4],inactive
same,outcome,[5],inactive
same,outcome,[6],inactive
same,outcome,[10],inactive
same,outcome,[8],inactive
CCC(=C(c1ccc(O)cc1)c1ccc(OCCN(C)C)cc1)c1ccccc1,outcome,[1],inactive
same,outcome,[2],inactive
same,outcome,[3],inactive
same,AC50,[4],80.5 µM (active)
same,AC50,[5],18.4 µM (active) and 34.2 µM (active) and 6.67 µM (active)
CCCCC(CC)COC(=O)CCCCC(=O)OCc1ccccc1 (stereo unspecified),outcome,[1],inactive
same,outcome,[2],inactive
same,outcome,[3],inactive
same,outcome,[4],inactive
same,outcome,[5],inactive
same,outcome,[6],inactive
same,outcome,[7],inactive
CCCCCCCC(=O)O,outcome,[1],inactive
same,outcome,[2],inactive
same,outcome,[3],inactive
same,outcome,[4],inactive
same,outcome,[5],inactive
same,outcome,[6],inactive
same,outcome,[7],inactive
same,outcome,[8],inactive
CC(C)(C)c1ccc(O)c(C(C)(C)C)c1,outcome,[1],inactive
same,outcome,[2],inactive
same,outcome,[3],inactive
same,outcome,[4],inactive
same,outcome,[5],inactive
same,AC50,[6],42.4 µM (active)
same,outcome,[6],inactive
same,AC50,[7],77.4 µM (active) and 79.4 µM (active)
same,AC50,[8],42.7 µM (active)
same,outcome,[8],inactive
CCCCC(CC)COC(=O)CCCCC(=O)OCC(CC)CCCC (stereo unspecified),outcome,[1],inactive
same,outcome,[2],inactive
same,outcome,[3],inactive
same,outcome,[4],inactive
same,outcome,[5],inactive
same,outcome,[6],inactive
same,outcome,[7],inactive
Nc1cccc2c(N)cccc12,outcome,[1],inactive
same,outcome,[2],inactive
same,outcome,[3],inactive
same,outcome,[4],inactive
same,outcome,[5],inactive
same,outcome,[6],inactive
same,outcome,[7],inactive
same,outcome,[8],inactive
CC#C[C@]1(O)CC[C@H]2[C@@H]3CCC4=CC(=O)CCC4=C3[C@@H](c3ccc(N(C)C)cc3)C[C@@]21C,AC50,[1],77.2 µM (active)
same,AC50,[2],79.8 µM (active)
same,AC50,[3],53.4 µM (active)
same,AC50,[4],11.5 µM (active)
same,outcome,[5],inactive
same,outcome,[6],inactive
same,outcome,[9],inactive
same,AC50,[7],20.1 µM (active)
same,outcome,[7],inactive
same,outcome,[8],inactive
O=C(O)c1ccccc1C(c1ccc(O)cc1)c1ccc(O)cc1,outcome,[1],inactive
same,outcome,[2],inactive
same,outcome,[3],inactive
same,outcome,[4],inactive

# — PubChem BioAssay (EPA / NIEHS)
